Experiments:
Conditions in all cases: concentration: 1 μM,replicates: in singlicate; n = 1
[1] = tested on: CDK8
[2] = tested on: CDK9
[3] = tested on: CDKL1
[4] = tested on: CDKL2
[5] = tested on: CDKL3
[6] = tested on: CDKL5
[7] = tested on: CHEK1
[8] = tested on: CHEK2
[9] = tested on: CIT
[10] = tested on: CLK1
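Also: KINOMEscan kinase panel screen.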

With `Cn1ccc2ncnc(Oc3ccc(NC(=O)Nc4cccc(C(F)(F)F)c4)c(Cl)c3)c21` the “%Inh” value [1] was 95.9%, the “%Inh” value [2] was 2% and the “%Inh” value [3] was 29%. The “%Inh” value [4] was 8%, the “%Inh” value [5] was 6% and the “%Inh” value [6] was 0%. The “%Inh” value [7] was 0%, the “%Inh” value [8] was 0% and the “%Inh” value [9] was 57%. For the same compound, the “%Inh” value [10] was 0%.

`O=C(Nc1n[nH]c2cc(-c3ccco3)ccc12)C1CC1` [SB-737447] was tested, and the “%Inh” value [1] was 0%, the “%Inh” value [2] was 11% and the “%Inh” value [3] was 29%. The “%Inh” value [4] was 86%, the “%Inh” value [5] was 0% and the “%Inh” value [6] was 0%. For the same compound, the “%Inh” value [7] was 0%, the “%Inh” value [8] was 16% and the “%Inh” value [9] was 1%. The “%Inh” value [10] was 28%.

In the case of `O=C(NCC1CC1)c1ccc(-c2cc(C(=O)NC3CC3)ccc2F)cc1` [GW810445], the “%Inh” value [1] was 62%, the “%Inh” value [2] was 0% and the “%Inh” value [3] was 0%. For the same compound, the “%Inh” value [4] was 0%, the “%Inh” value [5] was 28% and the “%Inh” value [6] was 0%. The “%Inh” value [7] was 0%, the “%Inh” value [8] was 0% and the “%Inh” value [9] was 25%. The “%Inh” value [10] was 0%.

For `COc1cc(Nc2nccc(N3CCC(NC(=O)c4cccc(C#N)c4)C3)n2)cc(OC)c1OC` (stereo not drawn) [GSK1379751], the “%Inh” value [1] was 6%, the “%Inh” value [2] was 0% and the “%Inh” value [3] was 0%. The “%Inh” value [4] was 41%, the “%Inh” value [5] was 0% and the “%Inh” value [6] was 0%. The “%Inh” value [7] was 0%, the “%Inh” value [8] was 0% and the “%Inh” value [9] was 8%. The “%Inh” value [10] was 4%.

`Cn1ccc2ncnc(Oc3ccc(NC(=O)Nc4cc(C(C)(C)C)on4)c(Cl)c3)c21` was tested, and the “%Inh” value [1] was 90.9%, the “%Inh” value [2] was 6% and the “%Inh” value [3] was 48%. For the same compound, the “%Inh” value [4] was 26%, the “%Inh” value [5] was 17% and the “%Inh” value [6] was 32%. For the same compound, the “%Inh” value [7] was 0%, the “%Inh” value [8] was 7% and the “%Inh” value [9] was 63%. The “%Inh” value [10] was 0%.

`COc1ccc(Nc2nccc(N3CCC(NC(=O)c4cccc(C#N)c4)C3)n2)cc1` (stereo not drawn) [GSK1379730] was tested, and the “%Inh” value [1] was 17%, the “%Inh” value [2] was 0% and the “%Inh” value [3] was 24%. The “%Inh” value [4] was 0%, the “%Inh” value [5] was 0% and the “%Inh” value [6] was 0%. For the same compound, the “%Inh” value [7] was 0%, the “%Inh” value [8] was 0% and the “%Inh” value [9] was 0%. For the same compound, the “%Inh” value [10] was 11%.

For `C[C@@H]1CCN(C(=O)N2CCCC2)C[C@@H]1N(C)c1ncnc2[nH]ccc12`, the “%Inh” value [1] was 24%, the “%Inh” value [2] was 0% and the “%Inh” value [3] was 24%. For the same compound, the “%Inh” value [4] was 11%, the “%Inh” value [5] was 0% and the “%Inh” value [6] was 5%. For the same compound, the “%Inh” value [7] was 9%, the “%Inh” value [8] was 0% and the “%Inh” value [9] was 13%. For the same compound, the “%Inh” value [10] was 4%.

In the case of `COc1cc2c(Nc3ccc(NC(=O)c4ccccc4)cc3)ncnc2cc1OCCCN1CCOCC1` [GSK301329], the “%Inh” value [1] was 0%, the “%Inh” value [2] was 0% and the “%Inh” value [3] was 23%. The “%Inh” value [4] was 30%, the “%Inh” value [5] was 0% and the “%Inh” value [6] was 0%. The “%Inh” value [7] was 0%, the “%Inh” value [8] was 58% and the “%Inh” value [9] was 9%. For the same compound, the “%Inh” value [10] was 10%.

With `COC(=O)c1cccc(NC(=O)NC2CCN(c3ccnc(NCc4ccc(F)cc4)n3)CC2)c1` [GSK1379860] the “%Inh” value [1] was 23%, the “%Inh” value [2] was 0% and the “%Inh” value [3] was 0%. For the same compound, the “%Inh” value [4] was 11%, the “%Inh” value [5] was 0% and the “%Inh” value [6] was 4%. For the same compound, the “%Inh” value [7] was 18%, the “%Inh” value [8] was 0% and the “%Inh” value [9] was 33%. The “%Inh” value [10] was 28%.

`O=c1[nH]cc(-c2ccc(O)cc2)c2sc(-c3ccncc3)cc12` [GSK1033723] was tested, and the “%Inh” value [1] was 27%, the “%Inh” value [2] was 6% and the “%Inh” value [3] was 7%. The “%Inh” value [4] was 9%, the “%Inh” value [5] was 0% and the “%Inh” value [6] was 0%. For the same compound, the “%Inh” value [7] was 0%, the “%Inh” value [8] was 10% and the “%Inh” value [9] was 45%. The “%Inh” value [10] was 95.7%.

With `CN1CCN(CCCNc2nccc(-c3c(-c4ccc(F)cc4)nn4cc(C(N)=O)ccc34)n2)CC1` [GW622475] the “%Inh” value [1] was 19%, the “%Inh” value [2] was 3% and the “%Inh” value [3] was 5%. For the same compound, the “%Inh” value [4] was 31%, the “%Inh” value [5] was 92.6% and the “%Inh” value [6] was 0%. For the same compound, the “%Inh” value [7] was 0%, the “%Inh” value [8] was 1% and the “%Inh” value [9] was 95.2%. The “%Inh” value [10] was 19%.

With `Cl.Nc1n[nH]c2cc(-c3ccccn3)ccc12` [GSK2189892] the “%Inh” value [1] was 13%, the “%Inh” value [2] was 7% and the “%Inh” value [3] was 4%. The “%Inh” value [4] was 24%, the “%Inh” value [5] was 0% and the “%Inh” value [6] was 0%. The “%Inh” value [7] was 18%, the “%Inh” value [8] was 0% and the “%Inh” value [9] was 25%. The “%Inh” value [10] was 23%.

`O=C1NCCc2[nH]c(-c3ccncc3)cc21` was tested, and the “%Inh” value [1] was 19%, the “%Inh” value [2] was 97.9% and the “%Inh” value [3] was 5%. The “%Inh” value [4] was 7%, the “%Inh” value [5] was 2% and the “%Inh” value [6] was 29%. For the same compound, the “%Inh” value [7] was 0%, the “%Inh” value [8] was 31% and the “%Inh” value [9] was 99.7%. For the same compound, the “%Inh” value [10] was 99.5%.

`CC(C)c1nc(-c2cccc(NS(=O)(=O)c3ccccc3)c2)c(-c2ccnc(Nc3ccc4c(c3)CN(C)CC4)n2)s1` [GSK1649598] was tested, and the “%Inh” value [1] was 0%, the “%Inh” value [2] was 60% and the “%Inh” value [3] was 0%. The “%Inh” value [4] was 100%, the “%Inh” value [5] was 37% and the “%Inh” value [6] was 99%. The “%Inh” value [7] was 5%, the “%Inh” value [8] was 24% and the “%Inh” value [9] was 84%. For the same compound, the “%Inh” value [10] was 30%.

`COC(=O)Nc1nc2cc(Oc3ccc(NC(=O)Nc4cc(C(F)(F)F)ccc4Cl)cc3)ccc2[nH]1.Cl` [GW697465] was tested, and the “%Inh” value [1] was 86%, the “%Inh” value [2] was 0% and the “%Inh” value [3] was 14%. For the same compound, the “%Inh” value [4] was 81%, the “%Inh” value [5] was 0% and the “%Inh” value [6] was 0%. For the same compound, the “%Inh” value [7] was 0%, the “%Inh” value [8] was 41% and the “%Inh” value [9] was 97.9%. For the same compound, the “%Inh” value [10] was 34%.

Source: paper PMC5540273 (PLoS ONE, 2017)
